Drawing on the antibiotic and cytotoxicity screens of Wong et al. (2023), this text covers cytotoxicity call for 21 compounds.

The campaign covered roughly 39,000 compounds. About 3,300 (8.5%) were called active. The full list was thinned out, with actives kept by preference.

In the assay the test system is HepG2. The assay is described as follows: cytotoxicity call (relative viability < 0.9). The conditions noted are these: 10 µM.
As to `CCOc1cc(OCC)cc(C(=O)N[C@@H](Cc2ccc(-n3cc(CCC(=O)NO)nn3)cc2)C(=O)OC)c1`, the cytotoxicity call is “inactive”.

With `C[C@@H]1CCCCO[C@H](CN(C)C(=O)Nc2ccccc2)[C@H](C)CN([C@H](C)CO)C(=O)c2cc(NC(=O)NC3CCCCC3)ccc2O1`, the cytotoxicity call was “inactive”.

With `C[C@H](CO)N1C[C@H](C)[C@H](CN(C)Cc2ccc(C(F)(F)F)cc2)OCCCC[C@H](C)Oc2ccc(NC(=O)C3CCCCC3)cc2C1=O`, the cytotoxicity call was “inactive”.

Consider `Cn1cnc(S(=O)(=O)N2C[C@@H](O)COC[C@@H]3O[C@H](CC(=O)NCc4cc(F)cc(F)c4)CC[C@H]32)c1`, for which the cytotoxicity call is “inactive”.

For `C[C@H]1CCCCO[C@H](CN(C)Cc2ccc3c(c2)OCO3)[C@@H](C)CN([C@@H](C)CO)C(=O)c2cc(NC(=O)Nc3ccc4c(c3)OCO4)ccc2O1`, the cytotoxicity call is “inactive”.

For the compound `COc1ccc(C#Cc2ccc3c(c2)O[C@H](CN(C)C(C)=O)[C@H](C)CN([C@H](C)CO)S3(=O)=O)cc1`, the cytotoxicity call was “inactive”.

As for `Cc1ccc(S(=O)(=O)Nc2ccc3c(c2)C(=O)N([C@H](C)CO)C[C@H](C)[C@H](CN(C)S(=O)(=O)c2ccc(F)cc2)OCCCC[C@H](C)O3)cc1`, the cytotoxicity call was “inactive”.

Turning to `NCCN1C(=O)c2[nH]nc(-c3ccccc3)c2[C@H]1c1ccccc1`, the cytotoxicity call was “active”.

For `CCS(=O)(=O)N1C[C@]2(CN(C2)C(=O)Nc2ccc(cc2)F)c2c(n(c3cc(ccc23)OC)C)[C@H]1CO`, the cytotoxicity call is “inactive”.

On to `C[C@H](CO)N1C[C@H](C)[C@@H](CN(C)Cc2ccc(C(F)(F)F)cc2)OCCCC[C@H](C)Oc2ccc(NC(=O)Nc3ccc(C(F)(F)F)cc3)cc2C1=O`, for which the cytotoxicity call was “inactive”.

With `Cc1ccc(S(=O)(=O)Nc2cccc3c2O[C@@H](CN(C)Cc2ccc(-c4ccccc4)cc2)[C@@H](C)CN([C@H](C)CO)C3=O)cc1`, the cytotoxicity call was “active”.

Take `C[C@@H]1CN([C@H](C)CO)C(=O)c2cc(NS(=O)(=O)c3ccc(Cl)cc3)ccc2O[C@@H]1CN(C)Cc1ccc(C(F)(F)F)cc1`: the cytotoxicity call is “active”.

`C[C@H]1CCCCO[C@@H](CN(C)CC2CCCCC2)[C@@H](C)CN([C@@H](C)CO)C(=O)c2cc(NS(=O)(=O)c3ccc(F)cc3)ccc2O1`: the cytotoxicity call was “inactive”.

Turning to `C[C@@H]1CN([C@H](C)CO)C(=O)c2cc(NS(=O)(=O)c3cn(C)cn3)ccc2O[C@@H](C)CCCCO[C@@H]1CN(C)C(=O)CCCN(C)C`, the cytotoxicity call is “inactive”.

Turning to `CCS(=O)(=O)N1CC[C@]2(CC1)CN(Cc1ccc3c(c1)OCO3)[C@H](CO)c1c2c2ccc(cc2n1C)OC`, the cytotoxicity call is “inactive”.

For `O=C(C[C@H]1CC[C@H](NC(=O)c2ccc(F)cc2)[C@H](CO)O1)NCc1ccncn1`, the cytotoxicity call was “inactive”.

As to `COc1ccc(NC(=O)Nc2ccc3c(c2)CC(=O)N([C@@H](C)CO)C[C@H](C)[C@@H](CN(C)Cc2ccc(-c4ccccc4)cc2)O3)cc1`, the cytotoxicity call is “inactive”.

Take `CC(=O)OC1CC23CC24CCC(OC2OCC(O)C(O)C2O)C(C)(C)C4CCC3C2(C)CC3OC4(CC(C)C3C12C)OC(O)C1(C)OC41` (stereo unspecified): the cytotoxicity call was “inactive”.

For `CC(C)NC(=O)Nc1ccc2c(c1)CC(=O)N([C@@H](C)CO)C[C@@H](C)[C@@H](CN(C)S(=O)(=O)c1cccs1)O2`, the cytotoxicity call is “active”.

Take `COc1ccc(S(=O)(=O)Nc2ccc3c(c2)C(=O)N([C@H](C)CO)C[C@@H](C)[C@@H](CN(C)S(=O)(=O)c2cccs2)O3)cc1`: the cytotoxicity call is “inactive”.

For the compound `C[C@@H]1CN([C@@H](C)CO)C(=O)Cc2cc(NC(=O)Cn3cnnn3)ccc2O[C@@H]1CN(C)C(=O)Nc1ccc(F)cc1`, the cytotoxicity call was “inactive”.
